PubChem BioAssay (NCATS)
Results filed as inconclusive are left out. The source made the active and inactive calls. Unless noted, calls come from the whole dose curve.

Columns and labels:
[1] = qHTS for Inhibitors of the Functional Ribonucleoprotein Complex (vRNP) of Lassa (LASV) Arenavirus: LASV Primary Screen - GLuc reporter signal (AID 1347082; calls by dose curve; tested in HEK293 reporter line; note: nearly all actives have a fitted effect of over 60% in size)
[2] = qHTS for Inhibitors of the Functional Ribonucleoprotein Complex (vRNP) of Lassa (LASV) Arenavirus: Viability assay - alamar blue signal for LASV Primary Screen (AID 1347083; calls by dose curve; tested in HEK293 reporter line; note: nearly all actives have a fitted effect of over 80% in size)
[3] = qHTS for Inhibitors of the Functional Ribonucleoprotein Complex (vRNP) of Lymphocytic Choriomeningitis Arenaviruses (LCMV): Viability assay - alamar blue signal for LCMV Primary Screen (AID 1347085; calls by dose curve; tested in HEK293 reporter line; note: nearly all actives have a fitted effect of over 80% in size)
[4] = target: Nucleoprotein (Lymphocytic choriomeningitis virus (strain Armstrong)) (UniProt P09992); experiment: qHTS for Inhibitors of the Functional Ribonucleoprotein Complex (vRNP) of Lymphocytic Choriomeningitis Arenaviruses (LCMV): LCMV Primary Screen - GLuc reporter signal (AID 1347086); note: nearly all actives have a fitted effect of over 70% in size
[5] = Cytotoxicity counterscreen for inhibitors of SARS-CoV-2 cell entry (AID 1645845); note: nearly all actives have a fitted effect of over 50% in size
Summary of the method: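 After a 15 min room-temperature ATPLite 1step step, luminescence reflected ATP remaining in HEK293-ACE2 cells exposed to compound for 1 h plus 48 h at 37 C, with percent activity set by cell and no-cell controls.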

[6] = Confirmatory qHTS to identify inhibitors of SARS-CoV-2 cell entry (AID 1645844); note: nearly all actives have a fitted effect of over 45% in size
Summary of the method: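 Using stable human ACE2 Expi293F cells, compounds preincubated 1 hr before spike pseudoparticle infection; luciferase signal after 48 hr at 37C, 5% CO2, normalised to spike PP and no-fusion-protein PP wells.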

[7] = Primary qHTS to identify inhibitors of SARS-CoV-2 cell entry (AID 1645846); conditions: activity change, negative = inhibition: at 57.1 µM (top of the series) unless noted; note: nearly all actives have a fitted effect of over 45% in size
Summary of the method: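 Data are normalized to wells receiving SARS-CoV-2-S pseudoparticles and those given bald particles. Entry signal was luciferase luminescence in stable hACE2 Expi293F cells, 48 hr post-infection, after 1 hr compound pretreatment.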

[8] = VSVG counterscreen qHTS to identify inhibitors of SARS-CoV-2 cell entry (AID 1645847); note: nearly all actives have a fitted effect of over 65% in size
Summary of the method: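 Counterscreen using VSV-G (not spike) pseudotyped MLV particles on ACE2-expressing Expi293F cells after 1 h compound preincubation; infection ran 48 h at 37 °C. Data normalized to VSV-G PP and bald-PP wells.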

[9] = target: Cytochrome P450 2C9 (Homo sapiens) (UniProt P11712); experiment: qHTS Assay for Inhibitors and Substrates of Cytochrome P450 2C9 (AID 883; active = well fitted inhibition curve with a large enough effect; note: nearly all actives have a fitted effect of over 60% in size)
Summary of the method: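 Human CYP2C9 (10nM) hydroxylated Luciferin-H (100uM, at its KM) to luciferin in 25mM KPO4. Compound was preincubated 10 min at 37C, then NADPH regeneration started a 60 min reaction at 37C. Luminescence was read after detection reagent, normalized to 57uM sulphaphenazole.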
Potency is the fitted concentration of half-maximal effect.

Sequence of Nucleoprotein (Lymphocytic choriomeningitis virus (strain Armstrong)) (P09992 whole entry, looked up): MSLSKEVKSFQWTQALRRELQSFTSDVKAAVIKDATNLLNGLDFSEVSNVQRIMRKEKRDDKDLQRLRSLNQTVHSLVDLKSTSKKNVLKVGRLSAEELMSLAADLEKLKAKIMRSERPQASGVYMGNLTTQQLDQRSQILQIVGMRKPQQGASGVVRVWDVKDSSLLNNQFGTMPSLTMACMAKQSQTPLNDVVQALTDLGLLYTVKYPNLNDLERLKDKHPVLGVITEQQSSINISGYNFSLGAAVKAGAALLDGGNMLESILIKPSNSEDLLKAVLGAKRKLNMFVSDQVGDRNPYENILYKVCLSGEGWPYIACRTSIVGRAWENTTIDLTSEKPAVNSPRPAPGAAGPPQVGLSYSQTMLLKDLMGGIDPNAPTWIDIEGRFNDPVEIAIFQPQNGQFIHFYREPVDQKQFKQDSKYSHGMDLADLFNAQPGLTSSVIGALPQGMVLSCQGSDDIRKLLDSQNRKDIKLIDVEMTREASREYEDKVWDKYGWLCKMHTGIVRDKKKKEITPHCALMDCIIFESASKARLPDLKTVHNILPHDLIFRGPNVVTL
Sequence of Cytochrome P450 2C9 (Homo sapiens) (P11712 whole entry, looked up): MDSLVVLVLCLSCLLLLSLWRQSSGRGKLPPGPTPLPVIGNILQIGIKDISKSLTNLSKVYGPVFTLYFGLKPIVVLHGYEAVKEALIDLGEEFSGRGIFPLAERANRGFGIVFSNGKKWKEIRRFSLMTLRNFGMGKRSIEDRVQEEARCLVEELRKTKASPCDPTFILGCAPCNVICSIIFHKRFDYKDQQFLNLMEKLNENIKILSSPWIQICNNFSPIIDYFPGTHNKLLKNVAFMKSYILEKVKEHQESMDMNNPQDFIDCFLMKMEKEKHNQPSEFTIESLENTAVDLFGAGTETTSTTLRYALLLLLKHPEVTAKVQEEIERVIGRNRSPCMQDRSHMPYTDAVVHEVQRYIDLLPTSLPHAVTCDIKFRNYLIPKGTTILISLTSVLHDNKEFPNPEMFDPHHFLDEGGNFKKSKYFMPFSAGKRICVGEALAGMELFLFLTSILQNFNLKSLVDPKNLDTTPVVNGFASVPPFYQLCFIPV

COc1ccc(-c2ccc3ncc4c(c3c2)n(-c2ccc(N3CCNCC3)c(C(F)(F)F)c2)c(=O)n4C)cn1
active: Potency [1] 2.2 nM | Potency [5] 4470 nM
inactive: Potency [2] | Potency [3] | Potency [4]

CS(=O)(=O)N(Cc1ccco1)CC(O)Cn1c2ccccc2c2ccccc21 (centres undefined)
inactive: Potency [1] | Potency [2] | Potency [3] | Potency [4] | Potency [5]
-37.4%: activity change, negative = inhibition [7]
active: Potency [6] 6810 nM | Potency [8] 429 nM

CC(C)[C@H](CO)Nc1nc(Nc2cccc(Cl)c2)c2ncn(C(C)C)c2n1
active: Potency [9] 7940 nM | Potency [6] 8570 nM | Potency [7] 7940 nM | Potency [8] 8570 nM
inactive: Potency [1] | Potency [2] | Potency [3] | Potency [4]

Cc1c(CN2CCN(S(C)(=O)=O)CC2)sc2c(N3CCOCC3)nc(-c3cnc(N)nc3)nc12
active: Potency [1] 86.3 nM | Potency [2] 43.2 nM | Potency [3] 122 nM | Potency [4] 96.8 nM | Potency [6] 215 nM | Potency [8] 1210 nM

CCCCCNC(=O)N1CCC(CN(Cc2ccc(Cl)cc2)Cc2ccc([N+](=O)[O-])s2)C1 (centres undefined)
inactive: Potency [1] | Potency [2] | Potency [3] | Potency [4] | Potency [5]
-21.9%: activity change, negative = inhibition [7]

COc1ccc(C(=O)CC2(O)C(=O)Nc3c(Cl)ccc(Cl)c32)cc1 (centres undefined)
active: Potency [1] 24300 nM | Potency [2] 1530 nM | Potency [3] 432 nM | Potency [4] 2730 nM
inactive: Potency [5]

CNC(=O)c1ccc2cc(C3(O)CCn4cncc43)ccc2c1 (centres undefined)
-19.9%: activity change, negative = inhibition [7]
inactive: Potency [1] | Potency [2] | Potency [3] | Potency [4] | Potency [5]

COc1ccc(Nc2nccc(NCCO)n2)cc1
inactive: Potency [1] | Potency [2] | Potency [3] | Potency [4] | Potency [5] | Potency [7]

C[C@H](NC(=O)C(=O)Nc1ccccc1C(C)(C)C)C(=O)N[C@@H](CC(=O)O)C(=O)COc1c(F)c(F)cc(F)c1F
-42.2%: activity change, negative = inhibition [7]
inactive: Potency [1] | Potency [2] | Potency [3] | Potency [4] | Potency [5]

COC(=O)C1C2CC3c4[nH]c5cc(OC)ccc5c4CCN3CC2CC(OC(=O)c2cc(OC)c(OC)c(OC)c2)C1OC (centres undefined)
inactive: Potency [1] | Potency [2] | Potency [3] | Potency [4] | Potency [5]

C=C[C@@H]1CN2CCC1C[C@H]2[C@H](O)c1ccnc2ccc(OC)cc12 (some centres undefined)
-48.9%: activity change, negative = inhibition [7]
inactive: Potency [1] | Potency [2] | Potency [3] | Potency [4] | Potency [5]

Nc1nc2c(c(=O)[nH]1)N(C=O)[C@H](CNc1ccc(C(=O)N[C@@H](CCC(=O)O)C(=O)O)cc1)CN2
inactive: Potency [1] | Potency [2] | Potency [3] | Potency [4] | Potency [5] | Potency [7]

C=C(C)[C@@H]1CC[C@]2(C)CC[C@]3(C)[C@H](CC[C@@H]4[C@@]5(C)CC[C@H](O)C(C)(C)[C@H]5CC[C@]43C)[C@@H]12
inactive: Potency [1] | Potency [2] | Potency [3] | Potency [4] | Potency [5] | Potency [7]

COC(=O)[C@H](c1ccccc1Cl)N1CCc2sccc2C1
inactive: Potency [1] | Potency [2] | Potency [3] | Potency [4] | Potency [5]
-28.2%: activity change, negative = inhibition [7]

CCCC1OC2C[C@@H]3[C@H]4CCC5=CC(=O)C=C[C@]5(C)[C@H]4C(O)C[C@]3(C)[C@]2(C(=O)CO)O1 (some centres undefined)
inactive: Potency [1] | Potency [2] | Potency [3] | Potency [4] | Potency [5]

C[C@]12CCC3c4ccc(O)cc4CCC3C1CCC2=O (some centres undefined)
inactive: Potency [1] | Potency [2] | Potency [3] | Potency [4] | Potency [5] | Potency [7]

CCCCCCCCCCCC(CC1OC(=O)C1CCCCCC)OC(=O)C(CC(C)C)NC=O (centres undefined)
inactive: Potency [1] | Potency [2] | Potency [3] | Potency [4] | Potency [5]
0.438%: activity change, negative = inhibition [7]

CN(C[C@@H]1COCCO1)S(=O)(=O)Nc1ccc2ccc3ncc(-c4cnn(C)c4)cc3c(=O)c2c1
inactive: Potency [1] | Potency [2] | Potency [3] | Potency [4] | Potency [5]

CCN1CCN(c2ccc(Nc3cc(N(C)C(=O)Nc4c(Cl)c(OC)cc(OC)c4Cl)ncn3)cc2)CC1
inactive: Potency [1] | Potency [2] | Potency [3] | Potency [4] | Potency [5] | Potency [7]

CC(=O)NC(CS)C(=O)O (centres undefined)
inactive: Potency [1] | Potency [2] | Potency [3] | Potency [4] | Potency [5]
-1.31%: activity change, negative = inhibition [7]

NCc1c[nH]c(=S)n1[C@H]1CCc2c(F)cc(F)cc2C1
-19.7%: activity change, negative = inhibition [7]
inactive: Potency [1] | Potency [2] | Potency [3] | Potency [4] | Potency [5]

O=C(NC[C@H](O)CO)c1ccncc1Nc1ccc(I)cc1F
inactive: Potency [1] | Potency [2] | Potency [3] | Potency [4] | Potency [5] | Potency [7]

CC(NCCc1ccc(O)cc1)C(O)c1ccc(O)cc1 (centres undefined)
inactive: Potency [1] | Potency [2] | Potency [3] | Potency [4] | Potency [5]

C[C@]12CC[C@@H]3c4ccc(O)cc4C[C@@H](CCCCCCCCCS(=O)CCCC(F)(F)C(F)(F)F)[C@H]3[C@H]1CC[C@H]2O (some centres undefined)
inactive: Potency [1] | Potency [2] | Potency [3] | Potency [4] | Potency [5]

Cn1cnc2c(F)c(Nc3ccc(Br)cc3F)c(C(=O)NOCCO)cc21
inactive: Potency [1] | Potency [2] | Potency [3] | Potency [4] | Potency [5]
-25.1%: activity change, negative = inhibition [7]

Cn1cc(-c2ccc3ncc(Cc4ccc5ncccc5c4)n3n2)cn1
inactive: Potency [1] | Potency [2] | Potency [3] | Potency [4] | Potency [5] | Potency [7]

C[C@H](c1ccc(F)cc1CCCC(=O)O)N(c1cc(F)ccc1F)S(=O)(=O)c1ccc(Cl)cc1
inactive: Potency [1] | Potency [2] | Potency [3] | Potency [4] | Potency [5]

CC1CCC(C(=O)N(c2cc(C#CC(C)(C)C)sc2C(=O)O)C2CCC(O)CC2)CC1 (centres undefined)
inactive: Potency [1] | Potency [2] | Potency [3] | Potency [4] | Potency [5]

C[C@H](O)[C@@H]1C(=O)N2C(C(=O)O)=C(S[C@@H]3CN[C@H](CNS(N)(=O)=O)C3)[C@@H](C)[C@@H]12
inactive: Potency [1] | Potency [2] | Potency [3] | Potency [4] | Potency [5] | Potency [7]

C[C@H](CCC(=O)O)[C@H]1CCC2C3C[C@H](O)[C@@H]4C[C@H](O)CC[C@]4(C)C3CC[C@@]21C (some centres undefined)
inactive: Potency [1] | Potency [2] | Potency [3] | Potency [4] | Potency [5]
-10.6%: activity change, negative = inhibition [7]

O=C(CO)N1CCC(c2[nH]nc(-c3ccc(Cl)cc3)c2-c2ccncn2)CC1
-14.2%: activity change, negative = inhibition [7]
inactive: Potency [1] | Potency [2] | Potency [3] | Potency [4] | Potency [5]

CCOC(=O)C=C[C@H](C[C@@H]1CCNC1=O)NC(=O)[C@@H](CC(=O)[C@@H](NC(=O)c1cc(C)on1)C(C)C)Cc1ccc(F)cc1
inactive: Potency [1] | Potency [2] | Potency [3] | Potency [4] | Potency [5]

O=C(NCc1ccncc1)C12C[C@H]3C[C@@H](C1)CC(c1ccc(Cl)cc1)(C3)C2
inactive: Potency [1] | Potency [2] | Potency [3] | Potency [4] | Potency [5]

C=Cc1c(C)c2cc3nc(cc4[nH]c(cc5nc(cc1[nH]2)C(C)=C5CCC(=O)O)c(CCC(=O)OC)c4C)[C@@]1(C)C3=CC=C(C(=O)OC)[C@H]1C(=O)OC
active: Potency [1] 1720 nM | Potency [2] 344 nM | Potency [3] 172 nM | Potency [4] 217 nM
inactive: Potency [5] | Potency [7]

COc1cccc2c(NCc3ccccc3)nc(-n3c(N)nc4ccccc43)nc12
inactive: Potency [1] | Potency [2] | Potency [3] | Potency [4] | Potency [5]

NC(=O)c1ccc2[nH]ccc2c1
-19.6%: activity change, negative = inhibition [7]
inactive: Potency [1] | Potency [2] | Potency [3] | Potency [4] | Potency [5]

COc1nccc(-c2c(-c3ccc(F)cc3)ncn2C2CCNCC2)n1
inactive: Potency [1] | Potency [2] | Potency [3] | Potency [4] | Potency [5] | Potency [7]

CC[C@H](C)n1cc(C)c2c(C(=O)NCc3c(C)cc(C)[nH]c3=O)cc(-c3ccc(N4CCNCC4)nc3)cc21
inactive: Potency [1] | Potency [2] | Potency [3] | Potency [4] | Potency [5]

NC(=O)[C@@H](CCC(F)(F)F)N(Cc1ccc(-c2ncon2)cc1F)S(=O)(=O)c1ccc(Cl)cc1
inactive: Potency [1] | Potency [2] | Potency [3] | Potency [4] | Potency [5]

CC(C)(F)C[C@H](N[C@@H](c1ccc(-c2ccc(S(C)(=O)=O)cc2)cc1)C(F)(F)F)C(=O)NC1(C#N)CC1
inactive: Potency [1] | Potency [2] | Potency [3] | Potency [4] | Potency [5]

C[C@@H]1CC[C@@]2(OC1)OC1CC3C4CC=C5CC(O)CCC5(C)C4CCC3(C)C1[C@@H]2C (some centres undefined)
inactive: Potency [1] | Potency [2] | Potency [3] | Potency [4] | Potency [5]

Cc1cn2cc(C(=O)N(C)CCO)cc(N[C@@H]3CCOc4cccc(C)c43)c2n1
inactive: Potency [1] | Potency [2] | Potency [3] | Potency [4] | Potency [5] | Potency [7]

O=c1ncn2nc(Sc3ccc(F)cc3F)ccc2c1-c1c(Cl)cccc1Cl
inactive: Potency [1] | Potency [2] | Potency [3] | Potency [4] | Potency [5]

COc1cc2nccc(Oc3ccc(NC(=O)Nc4ccc(F)cc4F)c(F)c3)c2cc1OC
inactive: Potency [1] | Potency [2] | Potency [3] | Potency [4] | Potency [5]

C[C@H]1COC2=C1C(=O)C(=O)c1c2ccc2c1CCCC2(C)C
-2.76%: activity change, negative = inhibition [7]
inactive: Potency [1] | Potency [2] | Potency [3] | Potency [4] | Potency [5]

C#CCN(C)CC1=Cc2ccccc2Oc2ccccc21
inactive: Potency [1] | Potency [2] | Potency [3] | Potency [4] | Potency [5]
1.65%: activity change, negative = inhibition [7]

CCOc1ccccc1N=Nc1c(C)[nH]n(-c2nc(-c3ccccc3)cs2)c1=O
inactive: Potency [1] | Potency [2] | Potency [3] | Potency [4] | Potency [5] | Potency [7]

CC(Oc1ccc(O)cc1)(P(=O)(O)O)P(=O)(O)O
-6.64%: activity change, negative = inhibition [7]
inactive: Potency [1] | Potency [2] | Potency [3] | Potency [4] | Potency [5]
